Compounds with a hit are over-represented: about 21% of the library has one in this group of screens.
CHX counter – affects cycloheximide protein synthesis inhibition readout, counter-screen; max response, %; cell reporter, cycloheximide protein synthesis inhibition counterscreen; hit rate 12% among 300,000; AID 2314; in the data active means max response mostly above about 13%, no sharp cut-off; inactive means mostly below about 14%; further: read at 38.3 µM for the half of the compounds with a filed dose; 0% is about no effect
HCV inh – blocks hepatitis C virus | Huh7.5.1 HCVcc-Cre infection, luciferase reporter, 44 h | Potency, µM (top dose mostly 41.8 µM), for the others: at the highest dose activity change, negative = inhibition, usual class: inhibitors | hit rate 3.4% among 340,000; further: potency means the concentration at half of the fitted maximal effect; on the % scale 0 is the no-effect control and ±100 the full control effect
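Infectious HCV cell culture screen: compound-treated cells (1,000/well, pre-plated 4 h) are infected with HCVcc-Cre at roughly 0.5 moi and grown 44 h. Infection is quantified by luciferase signal after 15 min substrate incubation at room temperature.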
Shiga toxin inh – Shiga toxin inhibition | Vero cells, Shiga toxin protein synthesis inhibition reporter | inhibition, % at 38.7 µM | hit rate 9.2% among 290,000 | AID 2315; in the data active means inhibition mostly above about 28%, no sharp cut-off; inactive means mostly below about 43%; further: 0% is about no effect
Pf growth 96h – P. falciparum growth inhibition at 96 hours. P. falciparum luciferase reporter growth, 96 h. Potency, µM (series often up to 28.7 µM), inactives show at the highest dose activity change, negative = inhibition, hits mostly inhibitors. hit rate 6.9% among 320,000. AID 504834; further: potency means the concentration at half of the fitted maximal effect; on the % scale 0 is the no-effect control and ±100 the full control effect
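96 h incubation, 37 C, 5% CO2, of luciferase-reporter P. falciparum-infected RBCs (2% hematocrit, 0.05% parasitemia final) with test compounds; endpoint luminescence.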
Pf growth 48h – P. falciparum growth inhibition at 48 hours (one generation) | Potency, µM (top dose mostly 28.7 µM), for the others: at the highest dose activity change, negative = inhibition, most hits filed as inhibitors | AID 504832 | hit rate 5.9% among 310,000 | P. falciparum luciferase growth in erythrocytes, 48 h; further: potency means the concentration at half of the fitted maximal effect; on the % scale 0 is the no-effect control and ±100 the full control effect
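Luciferase-expressing P. falciparum in infected erythrocytes (2% hematocrit, 0.1% parasitemia final) in RPMI 1640/0.5% Albumax were exposed to compound for 48 hours at 37 C, 5% CO2; growth read as luminescence.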
AMA1-RON2 inh – AMA1-RON2 (P. falciparum) interaction inhibition; AID 720542; AlphaScreen AMA1-biotinylated RON2 peptide binding; Potency, µM (titrated, usually from 58.2 µM), for inactives: at the highest dose activity change, negative = inhibition, usual class: inhibitors; hit rate 0.2% among 360,000;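 further: potency means the concentration at half of the fitted maximal effect; 0% = vehicle wells and -100% = peptide control; nearly all actives have a fitted effect of over 45% in size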
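AMA1 (3D7) with his tag at 25 nM final met compounds first, then biotinylated RON2 peptide at 25 nM; detection used donor plus acceptor beads, 10 µg/mL apiece, read by AlphaScreen after 30 min at room temperature.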
* hit, by the source's call; ? = inconclusive; · = no result given; [ ] = another dose, or the depositor's remark. Unless noted, the call rests on the fitted dose curve; in most records, active means well fitted curve in the direction sought with a large enough effect; inconclusive means small, poorly fitted or top-dose-only effect, or another doubt; inactive means no such curve, though single readings can be large; an effect the other way counts as inactive or inconclusive.

SMILES	CHX counter	HCV inh	Shiga toxin inh	Pf growth 96h	Pf growth 48h	AMA1-RON2 inh
COc1ccc(NC(=S)Nc2ccc3nccnc3c2)cc1	31*	-3%	54*	?	44%	-7%
Cc1cc(C)c2c(=O)[nH][nH]c2n1	·	28%	·	·	·	0%
COC(=O)[C@@]1(Cc2ccc(F)cc2)[C@H]2c3cc(C(=O)N(C)C)n(Cc4ccc(OC(F)(F)F)cc4)c3C[C@H]2CN1C(=O)c1ccccc1	-2	-2%[8.37 µM]	-8	2.3µM*	1.9µM*	·
COc1ccc2[nH]c3c(NCc4ccco4)ncnc3c2c1	36*	?	97*	0%	?	-6%
COc1ccc(-c2nc3ccc(Br)cn3c2Cc2ccccc2)cc1OC	·	·	·	·	·	-6%
CCOC(=O)c1cnn(CCOC(=O)c2ccc(F)cc2)c1NC(=O)c1ccc(F)cc1	-2	3%	-11	37%	6%	-15%
O=C(c1cc(F)ccc1F)C1CCCN(C(=O)c2ccc3nccnc3c2)C1 (stereo unspecified)	22*	-5%	31*	32%	-32%	5%
Cc1ccn2cc(-c3ccc(NS(=O)(=O)c4ccccc4)cc3)nc2c1	16	11µM*	13*	-14%	13µM*	-12%
Cc1nc2nc(COc3ccccc3)nn2c(C)c1Cl	1	8%	-7	·	8%	-4%
COC(=O)c1[nH]c2ccc(F)cc2c1NC(=O)Nc1ccc(OC)cc1	-1	2%	-3	?	20%	2%
CCOC(=O)[C@@H]1[C@H]2COc3ccc(Br)cc3[C@@H]2N2C(=O)N(c3cccc(F)c3)C(=O)[C@]12C	·	16%	·	·	·	-13%
COc1ccc(OCC(O)CN2CCNCC2)cc1 (stereo unspecified)	-2	-16%	1	0%	15%	11%
O=C(NCc1ccccc1Cl)C(=O)c1cn(CC(=O)N2CCOCC2)c2ccccc12	7	6%	-9	?	-16%	3%
C[C@@H]1CN([C@@H](C)CO)C(=O)CCCn2nncc2CO[C@H]1CN(C)C(=O)c1ccc2ccn(C)c2c1	·	·	·	·	·	-6%
O=C(c1n[nH]c2ccccc12)N1CCN(S(=O)(=O)c2ccc(Cl)cc2)CC1	·	-4%	·	?	2.1µM*	-1%
CCOc1ccc(Br)cc1S(=O)(=O)NCc1ccncc1	-3	-25%	-7	13µM*	-1%	10%
CCOC(=O)CSc1nc2sc3c(c2c(=O)n1C1CCCCC1)CCN(C)C3	-2	?	22	?	1.5µM*	-16%
Cc1cc(C)nc(Nc2nc3ccccc3s2)n1	39*	29%	59*	1.7µM*	155%	6%
O=C(c1cc(-c2ccc(F)cc2)on1)N1CCCc2ccccc21	46*	?	64*	?	76%	-2%
CC1(C)Cc2c(ccc3ccccc23)C(c2cc3ccccc3oc2=O)=N1	-4	?	-8	10µM*	?	-13%
Cc1ccc(NC(=S)NNC(=O)c2cccc([N+](=O)[O-])c2)cc1Cl	-2	23%	0	0%	43%	62%
O=C(c1ccc2c(c1)OCO2)C1CCCN(C(=O)C2CCOCC2)C1 (stereo unspecified)	8	9%	16	12%	13%	-5%
Cc1cccc2nc(CSc3ccc(Cl)cc3)cn12	49*	7%	91*	?	51%	-21%
Cc1noc2ncnc(Oc3ccc4ccccc4c3)c12	-1	25%	13	0%	0%	-1%
O=C(CNC(=S)N(Cc1ccccc1)Cc1cccnc1)NC1CCCC1	4	20%	-16	-5%	1%	-26%
O=C(N/N=C/c1sc(=O)n(Cc2ccc(Br)cc2)c1Cl)c1ccco1	22*	?	3	2.6µM*	3.7µM*	0%
CCOC(=O)c1c(-c2ccc(-c3ccccc3)cc2)csc1NC(=O)c1cccc(N2C(=O)CCC2=O)c1	5	0%	-4	5.2µM*	-2%	-18%
CNC(=O)c1c(NC(=O)CCS(=O)(=O)c2ccc(F)cc2)sc(C)c1C	·	13%	·	-1%	-23%	2%
O=C1C(CCc2ccccc2)ON=C(c2cnccn2)N1Cc1ccc(F)cc1 (stereo unspecified)	·	·	·	·	·	40%

Source: PubChem (National Center for Advancing Translational Sciences (NCATS))
